Results on 35 molecules are retold here after PubChem BioAssay.

Sequence of Neurogenic locus notch homolog protein 2 (Homo sapiens) (Q04721 whole entry, looked up): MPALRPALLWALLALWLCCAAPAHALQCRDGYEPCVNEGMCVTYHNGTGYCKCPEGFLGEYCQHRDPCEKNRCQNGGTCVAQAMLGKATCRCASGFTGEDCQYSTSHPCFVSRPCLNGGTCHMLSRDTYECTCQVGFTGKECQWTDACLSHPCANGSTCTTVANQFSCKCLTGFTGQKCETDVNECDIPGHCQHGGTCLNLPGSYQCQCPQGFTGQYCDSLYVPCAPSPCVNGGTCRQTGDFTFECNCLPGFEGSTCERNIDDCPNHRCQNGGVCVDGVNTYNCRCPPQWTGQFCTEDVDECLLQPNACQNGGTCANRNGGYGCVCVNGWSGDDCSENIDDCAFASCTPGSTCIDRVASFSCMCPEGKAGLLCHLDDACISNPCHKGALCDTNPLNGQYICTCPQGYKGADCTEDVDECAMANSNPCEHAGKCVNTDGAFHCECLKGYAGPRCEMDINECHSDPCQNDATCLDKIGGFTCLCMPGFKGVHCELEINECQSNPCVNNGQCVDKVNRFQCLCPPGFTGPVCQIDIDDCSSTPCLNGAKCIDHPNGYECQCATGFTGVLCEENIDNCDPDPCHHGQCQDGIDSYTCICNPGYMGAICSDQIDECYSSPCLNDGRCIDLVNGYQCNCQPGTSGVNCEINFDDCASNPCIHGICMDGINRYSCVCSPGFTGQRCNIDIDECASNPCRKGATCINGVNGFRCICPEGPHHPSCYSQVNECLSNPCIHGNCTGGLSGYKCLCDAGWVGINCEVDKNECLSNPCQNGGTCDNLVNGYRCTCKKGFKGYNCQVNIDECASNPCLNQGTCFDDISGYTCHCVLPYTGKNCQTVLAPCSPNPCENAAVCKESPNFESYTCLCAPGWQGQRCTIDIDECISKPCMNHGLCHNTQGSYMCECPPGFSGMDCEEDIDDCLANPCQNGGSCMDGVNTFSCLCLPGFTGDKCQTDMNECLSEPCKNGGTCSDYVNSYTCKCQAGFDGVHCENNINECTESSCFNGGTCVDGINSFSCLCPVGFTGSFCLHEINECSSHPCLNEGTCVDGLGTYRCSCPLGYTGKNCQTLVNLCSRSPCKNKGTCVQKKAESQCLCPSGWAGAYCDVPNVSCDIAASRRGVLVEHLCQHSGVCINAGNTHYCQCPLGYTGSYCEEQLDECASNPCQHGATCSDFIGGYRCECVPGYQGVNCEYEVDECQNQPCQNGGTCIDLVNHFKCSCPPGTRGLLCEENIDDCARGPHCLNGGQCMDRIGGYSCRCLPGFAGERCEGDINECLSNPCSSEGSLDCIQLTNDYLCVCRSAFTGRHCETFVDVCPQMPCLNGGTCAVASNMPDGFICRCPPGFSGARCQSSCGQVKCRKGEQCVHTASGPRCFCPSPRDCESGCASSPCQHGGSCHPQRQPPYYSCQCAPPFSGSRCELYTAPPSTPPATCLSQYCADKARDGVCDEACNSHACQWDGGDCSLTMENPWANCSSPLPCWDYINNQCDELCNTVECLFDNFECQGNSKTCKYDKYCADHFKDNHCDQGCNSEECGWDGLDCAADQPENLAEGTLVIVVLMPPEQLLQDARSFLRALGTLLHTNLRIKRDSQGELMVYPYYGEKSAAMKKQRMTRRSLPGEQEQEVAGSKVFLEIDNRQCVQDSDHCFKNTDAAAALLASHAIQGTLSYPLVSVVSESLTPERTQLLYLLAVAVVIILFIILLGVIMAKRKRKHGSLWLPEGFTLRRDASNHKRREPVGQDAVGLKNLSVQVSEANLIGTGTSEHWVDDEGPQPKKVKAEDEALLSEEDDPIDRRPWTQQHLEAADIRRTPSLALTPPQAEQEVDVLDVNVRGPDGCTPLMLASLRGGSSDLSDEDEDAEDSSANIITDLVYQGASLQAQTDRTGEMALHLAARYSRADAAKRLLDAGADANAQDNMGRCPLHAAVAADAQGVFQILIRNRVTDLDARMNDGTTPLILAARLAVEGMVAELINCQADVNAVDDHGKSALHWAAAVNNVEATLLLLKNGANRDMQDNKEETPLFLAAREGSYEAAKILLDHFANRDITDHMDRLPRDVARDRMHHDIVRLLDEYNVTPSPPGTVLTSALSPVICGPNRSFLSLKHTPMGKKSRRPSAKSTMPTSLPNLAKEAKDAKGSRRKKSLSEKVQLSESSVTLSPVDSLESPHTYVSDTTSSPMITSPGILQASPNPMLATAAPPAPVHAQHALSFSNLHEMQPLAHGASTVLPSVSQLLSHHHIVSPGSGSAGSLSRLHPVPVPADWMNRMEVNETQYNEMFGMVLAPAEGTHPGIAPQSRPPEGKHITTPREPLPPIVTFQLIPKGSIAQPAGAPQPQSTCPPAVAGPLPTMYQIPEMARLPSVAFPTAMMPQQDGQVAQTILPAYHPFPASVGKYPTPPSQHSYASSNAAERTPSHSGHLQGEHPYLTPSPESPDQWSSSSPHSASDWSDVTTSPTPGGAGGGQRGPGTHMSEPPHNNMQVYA

The experiment addresses Neurogenic locus notch homolog protein 2 (Homo sapiens) (UniProt Q04721). The experiment is described as follows: Notch2 binders on small-molecule microarrays, primary screen, biochemical, small-molecule microarray, 635 nm fluorescence, stem cell growth factors (AID 1073). The note with it: Notch2 binding, higher = more signal.
In the case of `CC(=O)c1ccc(C(O)C2C=CC3C(=O)NC(=O)C3N2Nc2ccc(Cl)cc2Cl)cc1` (stereo not given), the composite z-score was 1.01.
To `C=CCC(OC(C)=O)[C@@H]1[C@@H](N(Cc2cccc3ccccc23)C(=O)c2ccc(C)cc2)c2cc(OCCCO)ccc2N1C(=O)c1ccc2ccccc2n1` (stereo not given in full) belongs -0.327.
For `COC(=O)[C@@H]1N=C(c2ccc(OCCCO)cc2)O[C@@H]1c1ccccc1CN=[N+]=[N-]` the value was -0.549; for `COc1ccc([Si](C)(C)[C@@H]2[C@@H](CCO)O[C@]3(C(=O)N(Cc4ccccc4)c4ccc(N5C(=O)c6ccccc6Oc6ccccc65)cc43)[C@H]2C)cc1`, -0.236; for `COC(=O)[C@@]1(Cc2ccc(F)cc2)[C@H]2c3cc(C(=O)N(C)C)n(CCO)c3C[C@H]2CN1C(=O)c1ccccc1`, 1.5.
In turn, `CC(C)(C)N1CC=CC23O[C@@H]4/C=C\CCCOC(=O)C4[C@H]2C(=O)N(CCCCCCO)[C@@H]3C1=O` (stereo not given in full) came in with a composite z-score of -1.12.
`C=C(CCCC)C(=O)CC[C@H](OC(C)=O)c1ccccc1OCCO`: the composite z-score worked out at 0.435.
In turn, `COCCOC(=O)N1C(=O)[C@@]2(c3cc(C#CCC(C(=O)OC)C(=O)OC)ccc31)[C@H](C(=O)N1CCc3cc(OC)c(OC)cc3C1)[C@H]1C(=O)O[C@H](c3ccccc3)[C@H](c3ccccc3)N1[C@@H]2c1ccc(O)cc1` came in with a composite z-score of 1.54.
`O=C(NCCO)C1=C[C@H](Oc2ccccc2I)[C@@H](O)[C@H](NCc2ccc(F)cc2)C1`: the composite z-score was -0.627.
`C=CCC(OC(C)=O)[C@@H]1[C@@H](N(Cc2cccc3ccccc23)C(=O)c2ccc(-c3ccccc3)cc2)c2cc(OCCCO)ccc2N1C(=O)c1ccc2ccccc2n1` (stereo not given in full) registered a composite z-score of 0.285.
For `COc1ccc([Si](C)(C)[C@H]2[C@H](CCO)O[C@@]3(C(=O)N(Cc4ccccc4)c4ccc(N(C=O)c5ccccc5)cc43)[C@@H]2C)cc1`, the composite z-score worked out at 0.697.
`CCCC[C@H]1OB(O)C[C@H]2C1=C(C)C[C@H]1C(=O)C=CC(=O)[C@H]12`: the composite z-score is 0.425.
To `[N-]=[N+]=NCc1ccccc1[C@@H]1OC(c2ccc(OCCCO)cc2)=N[C@]1(Cc1ccccc1)C(=O)NCc1ccccc1` belongs 1.3; to `COc1ccccc1CN1C(=O)c2ccccc2[C@](Cc2ccccc2I)(C(=O)NCCCN(C)C)[C@@H]1c1ccc(CO)cc1`, 0.452; to `CCCCCCc1nc(-c2ccc(OC)nc2)cc2c1[Si](C(C)C)(C(C)C)OC2`, -0.383.
With `CC(=O)n1cc(C(O)C2C=CC3C(=O)N(c4ccccc4)C(=O)C3N2Nc2ccccc2F)c2ccccc21` (stereo not given), the composite z-score is 0.021.
Consider `COc1ccc(NN2C(C(O)c3cc(C(F)(F)F)cc(C(F)(F)F)c3)C=CC3C(=O)N(C4CCCCC4)C(=O)C32)cc1` (stereo not given), for which the composite z-score was found to be 1.37.
For `CC1CC/C=C\[C@H]2OC34C=CCN(c5ccc(Cl)cc5)C(=O)[C@H]3N(CCCO)C(=O)[C@]4(C)C2C(=O)O1` (stereo not given in full) the value was -0.932; for `O=C1NC(=O)C2C1C=CC(C(O)c1cccc(O)c1)N2Nc1ccc(Cl)cc1Cl` (stereo not given), 1.09; for `CCc1cccc(NC(=O)O[C@H]2[C@H](OC(=O)Nc3ccc4c(c3)OCO4)[C@H](OC(=O)Nc3ccc4c(c3)OCO4)[C@@H](OC)O[C@@H]2CO)c1`, 0.603.
To `C[N+](C)(C)CCCCCCNC(=O)[C@@H]1C[C@@H]2C(=O)N[C@@H](Cc3ccccc3)C(=O)N2[C@@H]1c1ccc(O)cc1` belongs 0.581.
To `CCN(CC)c1ccc(N2CC=CC34O[C@@H]5C=CCOC(=O)[C@@H]5[C@H]3C(=O)N(CCCO)[C@@H]4C2=O)cc1` (stereo not given in full) belongs -1.04; to `COCCCNC(=O)[C@@]1(Sc2ccc(C)cc2)CC(=O)N(C2CCCCC2)[C@@H]1c1ccc(CO)cc1I`, 1.02; to `COCCOC(=O)N1C(=O)[C@@]2(c3cc(C#CC4(O)CCCCCC4)ccc31)[C@H](c1ccc(OCCO)cc1)N1[C@H](c3ccccc3)[C@H](c3ccccc3)OC(=O)[C@H]1[C@@H]2C(=O)N1CCCCCCC1`, 1.25.
As to `C=CC[C@@]12N=C(c3ccc(OCCCO)cc3)O[C@@H]1c1ccccc1N(Cc1ccccc1)C2=O`, the composite z-score stood at 0.552.
`C=C(CCCC)/C(=C/C[C@H](OC(C)=O)c1cccc(OCCO)c1)c1cc(C(=O)OC)ccc1OC`: the composite z-score is -0.393.
Take `O=c1cccc(-c2ccccc2C(F)(F)F)o1`: the composite z-score is -0.489.
`COC(=O)[C@@]1(Cc2ccc(OC)cc2)[C@H]2c3cc(C(=O)N4CCCC4)n(CCc4ccc(OC)c(Br)c4)c3C[C@H]2CN1C(=O)c1ccccc1` returned a composite z-score of 1.04.
To `COc1ccc(CCNC(=O)[C@@H]2c3ccccc3C(=O)N(CC34CC5CC(CC(C5)C3)C4)[C@H]2c2ccc(CO)cc2)cc1` belongs 0.703; to `CCCCC(=C=CC[C@@H](O)c1cccc(OCCO)c1)CCO`, -0.277; to `COC(=O)C1(CC(C)C)C=C2C(=C(C(C)C)C(=O)C2C)CN1` (stereo not given), -0.507.
`COCCOC(=O)N1C(=O)[C@@]2(c3cc(C#CCC(C(=O)OC)C(=O)OC)ccc31)[C@H](C(=O)N1CCCCCCC1)[C@H]1C(=O)O[C@H](c3ccccc3)[C@H](c3ccccc3)N1[C@@H]2c1ccccc1OCCO` showed a composite z-score of 1.39.
To `C=CCNC(=O)[C@H]1[C@@H]2C(=O)O[C@@H](c3ccccc3)[C@@H](c3ccccc3)N2[C@@H](c2ccc(O)cc2)[C@]12C(=O)Nc1ccc(C#CC3=CCCCC3)cc12` belongs 0.706; to `C=CCC(OC(C)=O)[C@@H]1[C@@H](N(Cc2ccc(-c3cccc(C(F)(F)F)c3)o2)C(=O)c2cccc3ccccc23)c2cc(OCCCO)ccc2N1C(=O)c1ccc2ccccc2n1` (stereo not given in full), -0.381.
The molecule `CCC[C@@H]1[C@@H](Sc2ccccc2)[C@@H](C(=O)O)[C@H](c2ccc(C)cc2)N1S(=O)(=O)c1ccc(C)cc1` yielded a composite z-score of 1.67.
